# Bioassay records from PubChem.
# Shown are actives, neighbours in structure and some others; about 2.8% of the full set was active somewhere.
# PvdQ inh – P. aeruginosa PvdQ acylase inhibitors, primary screen, biochemical, fluorescence, plate reader and imaging, single point. purified PvdQ acylase. PvdQ acylase [Pseudomonas aeruginosa LESB58]. actives 0.063% (n = 340,000). inhibition, % at 10 µM. AID 488965, 2010; in the data active = inhibition above about 30%, passing the limit was not always enough; inconclusive = no clear call, values can overlap the other calls;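 note: 0% = vehicle neutral wells and 100% = reference inhibitor wells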
# SIRT5 inh – SIRT5 desuccinylase inhibitors, primary screen, biochemical, fluorescence imaging, single point, set 5; AID 652115, 2013; NAD-dependent protein deacylase sirtuin-5, mitochondrial (Homo sapiens), Q9NXA8; Purified SirT5, succinyl-peptide AMC, trypsin-coupled fluorescence; inhibition, % at 15 µM; actives 1.1% (n = 330,000); in the data active = inhibition above about 15%; inconclusive = no clear call, values can overlap the other calls
# dFosB act-1 – activators of delta FosB homodimer, primary screen, biochemical, fluorescence polarization, TAMRA-CDK5 oligo, single point | purified delta FosB; percent of positive-control signal above neutral wells | activation, % at 25 µM | actives 0.99% (n = 340,000) | Protein FosB (Mus musculus), P13346;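 active = mean activation above about 17%, with every replicate also reaching it, limit read from the data, passing the limit was not always enough; inconclusive = only one of the two conditions met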
# Target sequence (P13346 whole entry, looked up): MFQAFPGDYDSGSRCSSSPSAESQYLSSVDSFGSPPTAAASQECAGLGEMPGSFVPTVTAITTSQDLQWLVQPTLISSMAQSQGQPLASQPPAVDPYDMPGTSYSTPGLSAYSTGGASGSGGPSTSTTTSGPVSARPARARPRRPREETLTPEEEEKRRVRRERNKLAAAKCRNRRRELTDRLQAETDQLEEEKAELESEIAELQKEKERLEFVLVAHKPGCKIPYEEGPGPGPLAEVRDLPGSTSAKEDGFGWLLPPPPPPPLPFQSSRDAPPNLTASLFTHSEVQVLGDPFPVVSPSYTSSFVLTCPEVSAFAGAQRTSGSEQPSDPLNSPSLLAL
# PglD DTNB – C. jejuni PglD acetyltransferase inhibitors, primary screen, biochemical, DTNB colorimetric, single point; UDP-N-acetylbacillosamine N-acetyltransferase PglD (Campylobacter jejuni); purified PglD enzyme, DTNB colorimetric CoA detection; inhibition, % at 12.5 µM; actives 0.098% (n = 360,000); AID 602405, 2012; in the data active = inhibition above about 16%, passing the limit was not always enough; inconclusive = no clear call, values can overlap the other calls
# FGF22 binding – binders of human FGF22 protein, primary screen, FGF22 synaptogenesis inhibitor project, biophysical, thermal shift, single point | recombinant FGF22 thermal shift, SYPRO orange fluorescence; percent of sucrose octasulfate shift, DMSO zero | activity (Tm shift, normalised), % at 9.99 µM | actives 1.5% (n = 340,000);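 active = mean Tm shift, scaled 0 neutral to 100 positive control, at about 1.3% or above, every replicate too, limit read from the data; inconclusive = no clear call, values can overlap the other calls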
# Target sequence (Q9HCT0 whole entry, looked up): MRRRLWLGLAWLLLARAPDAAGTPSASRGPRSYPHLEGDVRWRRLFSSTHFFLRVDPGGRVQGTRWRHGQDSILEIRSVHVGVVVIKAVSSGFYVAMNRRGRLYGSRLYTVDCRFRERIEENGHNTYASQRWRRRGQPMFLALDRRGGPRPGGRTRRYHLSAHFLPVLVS
# CDK5 p35 inh – inhibitors of human CDK5/p35 kinase, primary screen, biochemical, single concentration. Cyclin-dependent kinase 5 (Homo sapiens) + Cyclin-dependent kinase 5 activator 1 (Homo …. Recombinant CDK5/p35, ADP-Glo luminescence, 60 min. inhibition, % at 10 µM. actives 0.01% (n = 330,000). AID 488839, 2010;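 active = highest replicate inhibition of at least 50% and at least 75% of replicates reaching 50%; inconclusive = only one of the two criteria met; inactive = both criteria failed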;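 note: plate controls were DMSO neutral control for no effect and GW8510 at 10 µM for full effect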
# dFosB act-2 – activators of mouse delta FosB DNA binding, confirmation, biochemical, fluorescence polarization, TAMRA-CDK5 oligo, cherry-picked samples; shares compounds with dFosB act-1; purified delta FosB; normalised: neutral wells 0, positive control 100; activation, % at 24.9 µM; 2,400 tested, under 10 active; AID 588690, 2011;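 active = highest replicate activation at or above 34% and every replicate reaching that threshold; inconclusive = meets only one of the two criteria; inactive = meets neither criterion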;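 note: higher polarization means more probe DNA bound by delta FosB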
# Starred values were filed as active, the others as inactive; ? = inconclusive; · = not tested or not shown; ! = repeats disagree.
SMILES,PvdQ inh,SIRT5 inh,dFosB act-1,PglD DTNB,FGF22 binding,CDK5 p35 inh,dFosB act-2
COc1ccc(C(=O)Nc2c(N)nc(SCC(=O)Nc3ccc(NC(C)=O)cc3)[nH]c2=O)cc1,9,-4,8,2,0,-3,·
O=C(Nc1ccc(OC(=O)c2ccccc2)c(-c2nc3ccccc3s2)c1)c1ccccc1,-9,·,18*,·,·,-1,6
COc1cc(/C=C/C(=O)OCC(=O)NC(=O)NC(C)(C)C)ccc1O,-2,4,-8,3,0,1,·
O=C(NC(=S)Nc1nc(-c2cccc([N+](=O)[O-])c2)cs1)c1ccccc1Cl,-10,-3,88*,·,1,1,5
Cc1csc(NC(=O)CSc2nsc(SCC(=O)Nc3nc(C)cs3)c2C#N)n1,15,·,25*,-7,·,2,3
COc1ccccc1NC(=O)N(C)C[C@H]1OCc2ccccc2-c2c(n(C)c3ccccc23)C(=O)N([C@@H](C)CO)C[C@@H]1C,·,-4,·,-3,-1,·,·
CO[C@H]1CN(C)C(=O)c2ccc(NS(C)(=O)=O)cc2OC[C@H](C)N(Cc2ccccn2)C[C@@H]1C,·,3,·,·,0,·,·
CCN(CC)CCN(C(=O)c1ccc2c(c1)OCCO2)c1nc2c(Cl)cccc2s1,-5,-3,-7,4,0,-2,·
CSc1ccc(/C=C/C(=O)OCC(=O)c2ccc[nH]2)cc1,-12,-2,22*,4,0,-4,-2
Cc1ccccc1COc1cccc(/C=N/NC(=O)c2nnn(-c3nonc3N)c2C)c1,-13,-3,24*,-3,0,2,0
O=C1Nc2cc(Cl)c(Cl)cc2N(O)N1c1cccc(Cl)c1,-7,·,5,·,·,-2,·
O=C(Nc1ccccc1F)c1nc[nH]c1C(=O)NCc1ccccc1,·,0,·,4,0,·,·
O=C(C1CCCC1)N1CC2(C1)[C@H](c1ccccc1)[C@@H](CO)N2Cc1cncnc1,·,-8,·,·,·,·,·
Cc1ccc(C(=O)Nc2c(N)nc(SCC(=O)Nc3cc(C)on3)[nH]c2=O)cc1,1,-2,26*,0,0,0,-7
CCCC(=O)Nc1ccccc1-c1nnn(CC(=O)Nc2ccc(OCC)cc2)n1,-9,·,41*,-3,·,-1,4
O=C(O)C[C@H]1C[C@H]2c3cc(NC(=O)Nc4ccccc4)ccc3O[C@H]2[C@@H](CO)O1,·,-1,·,-2,0,·,·
O=C(O)C[C@H]1CC[C@H]2[C@@H](COC[C@H](O)CN2S(=O)(=O)c2ccc(F)cc2)O1,·,-3,·,0,0,·,·
Oc1c(Br)cc(/C=N/n2c(-c3ccccc3)n[nH]c2=S)c(O)c1Br,5,·,-6,-2,·,3,·
CCCNC(=O)N1C[C@H]2[C@@H](c3ccccc31)[C@@H](CO)N2Cc1ccc(OC)cc1,·,6,·,1,-1,·,·
Cc1ccc(C)c(NC(=O)Cn2nc(-c3ccccc3)nc2-c2ccccc2)c1,-25,·,55*,·,·,-2,-9
C[C@@H]1CN([C@@H](C)CO)C(=O)c2cc(-c3cccc(F)c3)cnc2O[C@@H]1CN(C)Cc1ccccn1,·,1,·,4,0,·,·
COc1ccc(S(=O)(=O)Nc2ccc3c(c2)C(=O)N([C@H](C)CO)C[C@H](C)[C@@H](CN(C)C(=O)Nc2ccc(F)cc2)OCCCC[C@H](C)O3)cc1,·,0,·,1,0,·,·
COc1ccc(-c2cc(C(=O)Nc3nc4c(C)cccc4s3)c3ccccc3n2)cc1OC,-19,·,39*,·,·,1,1
CCS(=O)(=O)Nc1ccc(-c2nnc(SCC(=O)c3ccc(NC(C)=O)c(OC)c3)o2)cc1,1,·,34*,·,·,-1,8
COC(=O)c1nnc(-c2ccccc2)nc1OC,6,·,4,·,·,1,·
SMILES,PvdQ inh,SIRT5 inh,dFosB act-1,PglD DTNB,FGF22 binding,CDK5 p35 inh,dFosB act-2
COc1ccc(Cl)cc1NC(=O)c1nnn(CC(=O)Nc2ccc3c(c2)OCO3)c1N,7,-4,21*,2,0,1,-2
CCC(=O)Nc1cccc(NC(=O)c2ccc3c(c2)OCO3)c1,-16,·,28*,2,·,0,1
Cc1ccc(CCNC(=O)C2CCN(S(=O)(=O)c3cccc4cccnc34)CC2)cc1,-15,2,2,-5,0,·,·
Nc1nc(SCC(=O)Nc2ccc(F)cc2)[nH]c(=O)c1NC(=O)c1ccc(F)c(F)c1,-13,0,27*,-3,0,4,-1
COc1ccc(CCNCC(O)Cn2c3ccccc3c3ccccc32)cc1OC (configuration not stated),13,3,21*,·,1,-2,1
CC(C)NC(=O)N(C)C[C@@H]1Oc2ccc(NC(=O)Cc3ccccc3)cc2C(=O)N([C@@H](C)CO)C[C@H]1C,·,-3,·,-3,0,·,·
CC(=O)c1cccc(NC(=O)CC2S/C(=N/N=C/c3ccccc3)NC2=O)c1 (configuration not stated),-7,·,49*,·,·,1,3
C[C@H](CO)N1C[C@H](C)[C@H](CN(C)Cc2ccccc2)Oc2c(NC(=O)c3nc4ccccc4s3)cccc2C1=O,·,1,·,4,0,·,·
COc1ccc2c3c([nH]c2c1)[C@@H](CO)N(Cc1nccs1)CC31CN(Cc2ccncc2)C1,·,-1,·,·,0,·,·
Cc1cc(C)c2c(n1)sc1c(-c3ccccc3)c(C#N)c(N)nc12,-11,·,29*,·,·,0,-2
CCN(CC)CCNC(=O)CCc1c(C)nc2c(c(C)nn2-c2ccc(C)c(C)c2)c1C,-24,-20,20*,-3,0,-1,1
C[C@H](CO)N1C[C@H](C)[C@@H](CN(C)C(=O)CCC(F)(F)F)OCCCC[C@H](C)Oc2ccc(NS(=O)(=O)c3ccc(Cl)cc3)cc2C1=O,·,13,·,14,-1,·,·
